Out of some 39,000 compounds screened, about 3,300 (8.5%) were called active. Only a selection was taken, and actives are over-represented in it overall.
System: HepG2
Assay: cytotoxicity call (relative viability < 0.9)
Conditions: 10 µM

Compound	cytotoxicity call
C[C@@H]1CN([C@H](C)CO)C(=O)Cc2cc(NC(=O)CCCCCC(=O)Nc3ccccc3N)ccc2O[C@@H]1CN(C)CC1CCCCC1	inactive
C[C@H]1CCCCO[C@@H](CN(C)C(=O)Nc2ccc3c(c2)OCO3)[C@@H](C)CN([C@@H](C)CO)C(=O)c2cc(NS(=O)(=O)c3ccc(F)cc3)ccc2O1	inactive
COc1ccc2c3c(n(c2c1)C)[C@H](CO)N(C[C@]13CCN(CC1)C(=O)Nc1ccc(cc1F)F)C(=O)Nc1ccc(cc1)F	inactive
COc1ccc(NC(=O)Nc2ccc3c(c2)C(=O)N([C@H](C)CO)C[C@@H](C)[C@@H](CN(C)Cc2ccc(C(F)(F)F)cc2)OCCCC[C@H](C)O3)cc1	inactive
C[C@@H]1CCCCO[C@@H](CN(C)C(=O)C2CCCCC2)[C@@H](C)CN([C@H](C)CO)C(=O)c2cc(NS(=O)(=O)c3cccs3)ccc2O1	active
O=C(C[C@H]1C[C@@H]2c3cc(NS(=O)(=O)c4ccc(F)cc4)ccc3O[C@@H]2[C@@H](CO)O1)NCc1ccc(Oc2ccccc2)cc1	active
C[C@H](CO)N1C[C@H](C)[C@H](CN(C)Cc2ccc(F)cc2)Oc2ncc(C#Cc3cccnc3)cc2C1=O	active
COc1cc(C(C)=O)ccc1O	inactive
CS(=O)(=O)c1ncc(Cl)c(C(=O)NCCc2ccc(S(N)(=O)=O)cc2)n1	inactive
CCCN(C)C[C@@H]1OCCCC[C@@H](C)Oc2ccc(NC(=O)CCC(F)(F)F)cc2C(=O)N([C@@H](C)CO)C[C@@H]1C	inactive
CN(C)CCCNC(=O)C[C@@H]1C=C[C@H](NS(=O)(=O)c2ccccc2)[C@@H](CO)O1	inactive
CCC(=C(CC)c1ccc(O)cc1)c1ccc(O)cc1	active
C[C@@H]1CCCCO[C@@H](CN(C)S(=O)(=O)c2ccc(F)cc2)[C@H](C)CN([C@@H](C)CO)C(=O)c2cc(NC(=O)Nc3ccc(F)cc3)ccc2O1	inactive
CC(C)CC#Cc1ccc2c(c1)O[C@H](CN(C)C(=O)C1CCOCC1)[C@H](C)CN([C@H](C)CO)S2(=O)=O	inactive
Cc1noc(C)c1NC(=O)N(C)C[C@@H]1Oc2c(NC(=O)Nc3ccc(C(F)(F)F)cc3)cccc2C(=O)N([C@H](C)CO)C[C@H]1C	inactive
COc1cccc([C@@H](NC(=O)C2CCN(Cc3ccc(Oc4ccccc4)cc3)CC2)c2ccccn2)c1	inactive
O=C(C[C@@H]1C[C@H]2c3cc(NC(=O)NC4CCCC4)ccc3O[C@H]2[C@H](CO)O1)NCCN1CCCCC1	inactive
O=C(O)CC(O)(CC(=O)O)C(=O)O [listing 2 of 2 here]	inactive
CCN(CC)CCCCNc1ncc2cc(-c3c(Cl)cccc3Cl)c(NC(=O)NC(C)(C)C)nc2n1	active
C[C@H](CO)N1C[C@H](C)[C@H](CN(C)C(=O)c2cccc(F)c2)Oc2cc(C#CC3CC3)ccc2S1(=O)=O	inactive
C[C@@H]1CN([C@H](C)CO)C(=O)CCCn2nncc2CO[C@@H]1CN(C)C(=O)Nc1cccc2ccccc12	inactive
C[C@@H]1CN([C@@H](C)CO)C(=O)c2cc(NS(=O)(=O)c3cn(C)cn3)ccc2O[C@@H](C)CCCCO[C@H]1CN(C)Cc1ccc(C(F)(F)F)cc1	inactive
C[C@@H]1CN([C@@H](C)CO)C(=O)Cc2cc(NC(=O)Cc3ccccc3)ccc2O[C@@H]1CN(C)S(=O)(=O)c1ccccc1	inactive
C[C@@H]1CCCCO[C@@H](CN(C)Cc2ccncc2)[C@H](C)CN([C@@H](C)CO)C(=O)c2cc(NC(=O)Nc3ccc(C(F)(F)F)cc3)ccc2O1	inactive
C=CC[C@H](CC(=O)N[C@@H](CO)Cc1ccccc1)C(=O)N[C@@H](COC(=O)[C@@H](CC=C)Cc1ccc(F)cc1)Cc1ccccc1	inactive

Compound	cytotoxicity call
Cc1ccc(S(=O)(=O)N[C@H]2CC[C@@H](CC(=O)NCc3ccc(Cl)c(Cl)c3)O[C@@H]2CO)cc1	inactive
O=C(C[C@H]1C=C[C@@H](NC(=O)CN2CCOCC2)[C@@H](CO)O1)NCCc1ccccc1	inactive
C[C@H](CO)N1C[C@H](C)[C@@H](CN(C)C(=O)NC2CCCCC2)Oc2ccc(NC(=O)Nc3cccc4ccccc34)cc2C1=O	inactive
C=CCn1c(=O)c2cnc(Nc3ccc(N4CCN(C)CC4)cc3)nc2n1-c1cccc(C(C)(C)O)n1	active
C[C@@H]1CCCCO[C@@H](CN(C)C(=O)Nc2cccc3ccccc23)[C@@H](C)CN([C@H](C)CO)C(=O)c2cc(NS(=O)(=O)c3cccs3)ccc2O1	inactive
C[C@H]1CCCCO[C@H](CN(C)C(=O)NC2CCCCC2)[C@@H](C)CN([C@@H](C)CO)C(=O)c2cc(NC(=O)CCC(F)(F)F)ccc2O1	inactive
C[C@@H]1CCCCO[C@H](CN(C)Cc2ccc(C(=O)Nc3ccccc3N)cc2)[C@@H](C)CN([C@H](C)CO)C(=O)c2cc(NS(=O)(=O)c3ccccc3)ccc2O1	inactive
COc1ccc(NC(=O)Nc2ccc3c(c2)CC(=O)N([C@@H](C)CO)C[C@@H](C)[C@H](CN(C)Cc2ccc(Cl)c(Cl)c2)O3)cc1	inactive
C[C@@H]1CCCCO[C@H](CN(C)Cc2ccc3c(c2)OCO3)[C@H](C)CN([C@@H](C)CO)C(=O)c2cc(NC(=O)Nc3ccc(C(F)(F)F)cc3)ccc2O1	active
C[C@H](CO)N1C[C@H](C)[C@H](CN(C)C(=O)Nc2ccc(C(F)(F)F)cc2)Oc2ccc(NC(=O)Nc3cccc4ccccc34)cc2CC1=O	inactive
C[C@H](CO)N1C[C@H](C)[C@@H](CN(C)C(=O)Nc2ccc(F)cc2)OCCCC[C@H](C)Oc2ccc(NC(=O)C3CCCCC3)cc2C1=O	inactive
CC(=O)OC[C@H]1O[C@@H](n2cc(C)c(=O)[nH]c2=O)C[C@@H]1OC(C)=O	inactive
COc1ccc(NC(=O)Nc2ccc3c(c2)C(=O)N([C@H](C)CO)C[C@@H](C)[C@H](CN(C)Cc2ccc(C(F)(F)F)cc2)OCCCC[C@@H](C)O3)cc1	active
C[C@H](CO)N1C[C@H](C)[C@@H](CN(C)CC2CCCCC2)Oc2c(NC(=O)CCCCCC(=O)Nc3ccccc3N)cccc2C1=O	inactive
Cc1nc(N)c(C(=O)O)nc1C	inactive
COc1ccc(S(=O)(=O)Nc2ccc3c(c2)C(=O)N([C@@H](C)CO)C[C@@H](C)[C@@H](CN(C)Cc2ccc(Cl)c(Cl)c2)OCCCC[C@@H](C)O3)cc1	active
C[C@@H]1CCCCO[C@H](CN(C)C(=O)Nc2ccc(C(F)(F)F)cc2)[C@H](C)CN([C@H](C)CO)C(=O)c2cc(NC(=O)Nc3ccc(C(F)(F)F)cc3)ccc2O1	inactive
C[C@H]1CN([C@@H](C)CO)C(=O)c2cccc(NS(=O)(=O)c3cn(C)cn3)c2O[C@H]1CN(C)S(C)(=O)=O	inactive
CC(=O)Nc1nc(C(=O)O)cs1	inactive
C[C@H](CO)N1C[C@H](C)[C@H](CN(C)S(C)(=O)=O)Oc2c(NC(=O)Nc3ccccc3)cccc2C1=O	inactive
C[C@@H]1CN([C@@H](C)CO)C(=O)c2cc(C#CC3CC3)cnc2O[C@@H]1CN(C)S(=O)(=O)c1cccc(F)c1	inactive
CC(C)NC(=O)Nc1ccc2c(c1)C(=O)N([C@H](C)CO)C[C@H](C)[C@@H](CN(C)Cc1ccc(C(F)(F)F)cc1)OCCCC[C@@H](C)O2	inactive
CC(C)CC#Cc1ccc2c(c1)O[C@@H](CN(C)C(=O)c1ccncc1)[C@H](C)CN([C@H](C)CO)S2(=O)=O	inactive
COc1cccc(S(=O)(=O)N(C)C[C@@H]2OCc3cnnn3CCCC(=O)N([C@@H](C)CO)C[C@@H]2C)c1	inactive
Cc1cccc2c1OCC[C@@H](N)C2=O	inactive

Compound	cytotoxicity call
NS(=O)(=O)c1cccc2c1c([N+](=O)[O-])cc1[nH]c(=O)c(=O)[nH]c12	inactive
Cc1ccc(S(=O)(=O)N(C)C[C@H]2OCCCC[C@H](C)Oc3ccc(NC(=O)C4CCCCC4)cc3C(=O)N([C@@H](C)CO)C[C@@H]2C)cc1	active
CN1CCN(C(=O)C[C@H]2CC[C@H]3[C@@H](COC[C@H](O)CN3Cc3ccc(Oc4ccccc4)cc3)O2)CC1	inactive
COc1ccc2c3c(n(c2c1)C)[C@@H](CO)N(C[C@]13CCN(CC1)C(=O)Nc1cccc(c1)F)S(=O)(=O)C	inactive
C[C@H]1CN([C@@H](C)CO)C(=O)c2cc(NC(=O)NC3CCCCC3)ccc2O[C@@H]1CN(C)Cc1ccc(C(F)(F)F)cc1	inactive
COC(=O)C(CC#Cc1ccc2c(c1)[C@]1(C(=O)N2)[C@H](c2ccc(OCCO)cc2)N2[C@H](c3ccccc3)[C@H](c3ccccc3)OC(=O)[C@H]2[C@@H]1C(=O)Nc1nc2ccccc2s1)C(=O)OC	inactive
CS(=O)(=O)N1C[C@H](NC(=O)c2cnccn2)[C@H]2OCCC[C@H]21	inactive
C[C@@H]1CN([C@H](C)CO)C(=O)c2cc(NC(=O)CCC(F)(F)F)ccc2O[C@@H]1CN(C)Cc1ccc(Cl)c(Cl)c1	inactive
COc1ccc(C#Cc2cnc3c(c2)C(=O)N([C@@H](C)CO)C[C@H](C)[C@H](CN(C)C(=O)CC2CC2)O3)cc1	inactive
C[C@@H]1CCCCO[C@@H](CN(C)Cc2ccc(Cl)c(Cl)c2)[C@H](C)CN([C@H](C)CO)C(=O)c2cc(NC(=O)Nc3ccc4c(c3)OCO4)ccc2O1	inactive
C[C@@H]1CN([C@@H](C)CO)C(=O)Cc2cc(NC(=O)CCC(F)(F)F)ccc2O[C@H]1CN(C)Cc1ccc(Cl)c(Cl)c1	active
CNC(C)C1CCC(N)C(OC2C(N)CC(N)C(OC3OCC(C)(O)C(NC)C3O)C2O)O1.O=S(=O)(O)O (stereo not drawn)	active
C[C@@H]1CCCCO[C@H](CN(C)C(=O)Nc2ccccc2)[C@H](C)CN([C@@H](C)CO)C(=O)c2cc(NC(=O)Nc3ccc(F)cc3)ccc2O1	inactive
Cc1cc(C(=O)Nc2cccc3c2O[C@H](CN(C)S(=O)(=O)c2c(C)noc2C)[C@H](C)CN([C@@H](C)CO)C3=O)n(C)n1	inactive
O=C(C[C@@H]1C=C[C@H](NS(=O)(=O)c2ccccc2)[C@H](CO)O1)NCc1ccncn1	inactive
COc1ccc(NC(=O)Nc2ccc3c(c2)C(=O)N([C@@H](C)CO)C[C@H](C)[C@H](CN(C)C(=O)C2CCCCC2)OCCCC[C@@H](C)O3)cc1	inactive
O=[N+]([O-])c1ccc(/C=C/CN(C/C=C/c2ccc([N+](=O)[O-])cc2)CCNS(=O)(=O)c2cccc3cnccc23)cc1	inactive
C[C@@H]1CN([C@H](C)CO)C(=O)c2ccccc2-c2ccccc2CO[C@H]1CN(C)C(=O)Nc1cccc(Cl)c1Cl	inactive
c1ccc(-c2nc3ccccc3o2)cc1	inactive
O=C(O)CC(O)(CC(=O)O)C(=O)O [listing 1 of 2 here]	inactive
C[C@@H]1CN([C@H](C)CO)C(=O)Cc2cc(NC(=O)C3CCCCC3)ccc2O[C@H]1CN(C)S(=O)(=O)c1cn(C)cn1	inactive
CCCCC(=O)OCC(=O)[C@]1(O)Cc2c(O)c3c(c(O)c2[C@@H](O[C@H]2C[C@H](NC(=O)C(F)(F)F)[C@H](O)[C@H](C)O2)C1)C(=O)c1c(OC)cccc1C3=O	active
O=C(C[C@@H]1CC[C@@H]2[C@H](COC[C@H](O)CN2C(=O)c2ccccn2)O1)NC1CCC1	inactive
